# Compounds with a hit are over-represented: about 18% of the library has one in this group of screens.
# CtBP-E1A blk: qHTS Assay for Inhibitors of the CtBP/E1A Interaction | CtBP / adenovirus E1A interaction (AlphaScreen) | AlphaScreen GST-E1A/His-CtBP binding, 1536-well; hits give low values | activity change, % (no concentration beside the values) | 340,000 compounds, 0.49% hits | AID 651724, 2012; in the data active = activity change below about -65%; inconclusive = mostly about -30% to -63%
#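 GST-E1A and His-tagged CtBP (125 nM each as 5X stock) were preincubated with pin-transferred compound for 2 h at 37 °C in the dark, then glutathione donor and nickel acceptor beads were added for 1 h before AlphaScreen reading.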
# DT40 TDP1 CPT: qHTS for Inhibitors of human tyrosyl-DNA phosphodiesterase 1 (TDP1): qHTS in cells in presence of CPT. chicken DT40 Tdp1-/-;hTDP1 cells + 20 nM CPT, ATP luminescence, 48 h. Potency, µM (highest dose often 46.2 µM), inactives show at the highest dose activity change, negative = growth inhibition, hits mostly inhibitors. 420,000 compounds, 12% hits; note: potency is the fitted concentration of half-maximal effect; nearly all actives have a fitted effect of over 55% in size
#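 Chicken DT40 Tdp1-/- cells stably complemented with human TDP1 were seeded at 400 cells/well in medium containing 20 nM camptothecin, exposed to pin-transferred compounds, and grown at 37 °C for at least 48 hr. Viability was read as ATP luminescence.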
# DT40 TDP1 no CPT: qHTS for Inhibitors of human tyrosyl-DNA phosphodiesterase 1 (TDP1): qHTS in cells in absence of CPT; DT40 Tdp1-/- hTDP1 cells, no CPT, ATP luminescence, 48 h; Potency, µM (doses to about 46.2 µM), without a hit: at the highest dose activity change, negative = growth inhibition, actives largely listed as inhibitors; 420,000 compounds, 15% hits; note: potency is the fitted concentration of half-maximal effect; nearly all actives have a fitted effect of over 55% in size
#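 Growth kinetics read by CellTiter-Glo luminescence after ≥48 hr at 37 °C. Cells: DT40 Tdp1-/- stably carrying human TDP1, 400 per well, compound exposure in the absence of CPT (DMSO vehicle).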
# TDP1 block: qHTS Assay for Inhibitors of Tyrosyl-DNA Phosphodiesterase (TDP1); Potency, µM (top dose mostly 130 µM), for inactives: at the top dose activity change, negative = inhibition, usual class: inhibitors; Tyrosyl-DNA phosphodiesterase 1 (Homo sapiens), Q9NUW8; 350,000 compounds, 0.28% hits; AID 485290, 2010; recombinant TDP1, AlphaScreen DNA substrate cleavage; note: potency is the fitted concentration of half-maximal effect; nearly all actives have a fitted effect of over 40% in size
#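 AlphaScreen read-out: signal falls as enzyme removes the 3' tyrosine-FITC from a 5'-biotinylated DNA oligo (15 nM, 5 min, RT). Enzyme was E. coli-made recombinant Tdp1 at 1 nM, exposed to compound for 15 min beforehand; beads 10 ug/ml, 10 min.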
# Six1-Eya2 blk: qHTS Assay for Inhibitors of the Six1/Eya2 Interaction. activity change, % (no concentration beside the values). Homeobox protein SIX1 (Homo sapiens) + Protein phosphatase EYA2 (Homo sapiens), …. AlphaScreen GST-Six1/His-Eya2 binding, biochemical; hits give low values. 360,000 compounds, 0.56% hits. AID 651725, 2012; in the data active = activity change below about -65%; inconclusive = mostly about -30% to -63%
#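 Six1/Eya2 binding was read as AlphaScreen signal after compounds were pinned into GST-Six1 plus His-tagged Eya2 (5X stock 250/500 nM) in pH 8.0 Tris/NaCl/TCEP buffer, beads added, then incubated 1 h, 37 C, dark.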
# IL-1B inflam inh: qHTS for Inhibitors of Inflammasome Signaling: IL-1-beta AlphaLISA Primary Screen; 360,000 compounds, 4.7% hits; THP-1 LPS/ATP IL-1B secretion, AlphaLISA, 16 h; hits give low values; AID 743279, 2014; activity change, % at 57.5 µM; in the data active = activity change below about -50%; inconclusive = mostly about -30% to -49%
#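 Secreted IL-1B measured by AlphaLISA bead assay after 16 h compound exposure of THP-1 cells; compounds (final up to 57.5 uM) added 1 h before LPS (250 ng/mL) and ATP (1.25 mM) stimulation; lower signal means less secretion.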
# An asterisk follows results filed as active; i = inactive; ? = inconclusive; · = not tested or not shown; [ ] = dose if it differs, or a comment. Unless noted, calls come from the whole dose curve; as a rule, active = well fitted curve in the direction sought with a large enough effect; inconclusive = small, poorly fitted or top-dose-only effect, or another doubt; inactive = no such curve, though single readings can be large; an effect the other way counts as inactive or inconclusive. % is set by controls: 0 for no effect and ±100 for the full control effect.
SMILES,CtBP-E1A blk,DT40 TDP1 CPT,DT40 TDP1 no CPT,TDP1 block,Six1-Eya2 blk,IL-1B inflam inh
COc1ccc(/C=N/Nc2nc(N)cc(Cl)n2)cc1OC,-14,?,-15%,8%,-6,5
CCOC(=O)C(C)N1C(=O)S/C(=C/c2cc(C)n(-c3ccccn3)c2C)C1=O (configuration not stated),-10,?,16µM*,8%,-13,-28
COc1cccc(NC(=O)CN(C)C(=O)c2ccc(OCc3ccccc3)c(OC)c2)c1,-5,3%,-4%,0%[0.505 µM],-5,-9
O=C(Cn1cnc2sc(-c3ccccc3)cc2c1=O)NCCc1ccccc1,-26,?,?,1%,3,41
COc1ccc(CCn2c(=O)c3cccnc3n(Cc3cccc([N+](=O)[O-])c3)c2=O)cc1OC,6,-22%,-24%,-2%,10,16
COc1cc(Br)cc(/C=N/NC(=O)Cc2ccc(C(F)(F)F)cc2[N+](=O)[O-])c1O,-3,1.8µM*,2.6µM*,-1%,15,76
CC(C)Oc1cccc(C(=O)C2CCCN(Cc3cccn3-c3ccccn3)C2)c1 (configuration not stated),-12,?,?,5%,-14,-92*
CCn1c(O)c(N=NC(=O)C(O)c2ccccc2)c2ccccc21 (configuration not stated),24,23µM*,21µM*,·,6,-22
O=C(NCc1ccc(C(F)(F)F)cc1)C1CC(c2ccc(C(F)(F)F)cc2)=NO1 (configuration not stated),13,23µM*,13µM*,·,5,37
Cc1cccc(-n2ncc3c2CCCC3NC(=O)CCc2ccncc2)c1C (configuration not stated),0,12µM*,6.5µM*,0%,0,0
O=C(OCc1c(Cl)nc2sccn12)c1cc2c(s1)CCCC2,4,14µM*,?,3%,7,-14
NC(Cc1ccccc1)c1csc(Nc2ccc(C(F)(F)F)cn2)n1 (configuration not stated),2,21µM*,21µM*,·,10,-53*
CC(C)n1ncc2c(C(=O)N3CCN(Cc4ccc(Cl)s4)CC3)cc(C3CC3)nc21,-5,?,?,0%,-6,?
CCOC(=O)N1CCN(C(=O)COc2ccc(Cl)cc2)CC1,13,0%,-13%,0%,3,9
CCCCCn1c(=O)[nH]c2cc(C(=O)Nc3cc(OC)cc(OC)c3)ccc2c1=O,·,13µM*,23µM*,-3%,·,·
COc1cc(F)c(S(=O)(=O)N2CCN(S(=O)(=O)c3ccc(NC(C)=O)cc3)CC2)c(F)c1,·,·,·,0%,·,·
O=C(Cn1nnc(-c2ccccc2)n1)Nc1ccccc1N1CCOCC1,9,?,13µM*,1%,6,?
CCOC(=O)c1[nH]c(C)c(C(=O)c2ccc(C)cc2)c1C,-10,2.3µM*,2.1µM*,5%,-9,3
Cc1noc(C)c1COc1ccc(C(=O)N2CCN(c3cccc(Cl)c3)CC2)cc1,-2,?,?,1%,-7,?
Cc1cc(C)cc(OCCCn2c(CCNC(=O)C3CCCCC3)nc3ccccc32)c1,·,12µM*,15µM*,8%,·,·
COc1cccc(C2CC(=O)Nc3cc(OC)c(OC)c(OC)c32)c1OC(C)C (configuration not stated),·,?,?,0%,·,·
Cc1cccc(CSC2=NCCN2S(=O)(=O)c2ccc(F)cc2)c1,5,16µM*,?,-7%[56.1 µM],29,-10
COc1cc(C=CC(=O)c2ccccc2)cc(OC)c1OC,-23,5.8µM*,8.2µM*,·,7,-115*

# Assay outcomes: PubChem BioAssay, National Center for Advancing Translational Sciences (NCATS)
